Experimental findings from ChEMBL document CHEMBL4513216, “Probing the Open Global Health Chemical Diversity Library for Multistage-Active Starting Points for Next-Generation Antimalarials” (ACS Infect Dis, 2020) are described below.

Molecules are shown by their SMILES. Out of some 69,000 compounds screened, about 8,600 (12%) showed an effect of 50% or more. The sample holds strong results, similar compounds and a random draw of the others, so the mix is not that of the screen.

The test has as its system Plasmodium berghei. The experiment in a line: Screen against P. berghei liver stage (PbLuc), transformed with Luciferase, at 10uM. It counts as functional, HepG2. The following applies: tested at 10 uM.
Turning to `CN1CC[C@]2(CN(CC3CCOC3)C[C@H]2c2ccccc2)C1=O` (stereo partly drawn), the INHIBITION is 57.3%.
On to `Cc1ncc(CN2CCC3(CCCN(CC4CCC4)C3)C2)cn1` (stereo not drawn), for which the INHIBITION is on record as 53.5%.
As for `COCC(=O)N1CC[C@H]2[C@H]1CCN2CC(C)C`, the figure is 52.6%; as for `CNC(=O)NC(=O)CN1CCc2c(Br)ccc(F)c2C1`, -34.8%; as for `COc1cccc(CN2CCC(O)(c3ccc(C)cn3)CC2)c1OC`, -57.5%.
As for `c1cc(-c2nnc(C3(c4ccc5c(c4)OCO5)CCOCC3)o2)ccn1`, the figure is 40.7%.
As for `O=C(CCNS(=O)(=O)c1ccc(Cl)cc1)NCc1ccoc1`, the figure is -11.6%.
As to `CCOc1ccc2cc(C(=O)N3CCn4c(CC)nnc4C3)[nH]c2c1`, the INHIBITION was 0.411%.
As for `O=C(Cc1ccsc1)N1CCCC(CNS(=O)(=O)Cc2ccccc2)C1` (stereo not drawn), the figure is 34.6%; as for `Cc1cccc(Nc2cccc(C3CCCN(Cc4ncc[nH]4)C3)n2)n1` (stereo not drawn), 64.1%; as for `COc1ccccc1CC(C)CC(=O)N(C)Cc1cc(C)on1` (stereo not drawn), 14.7%.
The value for `O=C(c1cscn1)N1C[C@H]2CCCC(OCc3cccnc3)[C@H]2C1` (stereo partly drawn) was 4.2%; that for `CSC1(CNC(=O)NC(C)c2ccc(F)cc2)CCOCC1` (stereo not drawn) was 16.5%.
The value for `COCCOCC(=O)N1C[C@@H]2CC[C@H](Oc3ccccc3Cl)[C@@H]2C1` was 40%; that for `Cc1ccc(-c2nnc(SCC(=O)O)n2-c2ccc(C)cc2)cc1` was 33.5%.
For `CCN(c1ccc(C(=O)N2CCCCCC2)cc1)S(=O)(=O)CC`, the INHIBITION is given as 3.77%.
As for `CN1C(=O)CC2(CCN(S(=O)(=O)N(C)C)CC2)c2ccccc21`, the figure is 27.5%.
Regarding `Cc1cc(NCC2CCCO2)cc(=O)n1C` (stereo not drawn), the INHIBITION is reported as 29.3%.
The value for `OC(CN1CCN(Cc2ccc(F)cc2)CC1)C1CC1` (stereo not drawn) was -0.113%; that for `O=C(CN1CCCC(c2ccn[nH]2)C1)N1CCCc2ccccc21` (stereo not drawn) was 21.8%.
As for `Cn1cc(C2SCC(=O)Nc3c2c(=O)[nH]n3C2CCOCC2)cn1` (stereo not drawn), the figure is -70.7%.
The value for `c1cc(CNCc2ccnc(N3CCCCC3)c2)c2c(c1)OCCCO2` was 70.1%; that for `COC(=O)N1CC(C)=C(C)CN1C(=O)Nc1cccc(Cl)c1` was -28.6%; that for `CC(C)c1nc(NS(=O)(=O)c2ccccc2Cl)no1` was 2.61%.
On to `Cc1cc(C)n(CC(C)NC(=O)NCc2c(C)cc(C)[nH]c2=O)n1` (stereo not drawn), for which the INHIBITION is listed as 50.8%.
The value for `CC1CN(C(=O)CN(Cc2ccccc2)C2CC2)CCO1` (stereo not drawn) was 15.6%; that for `c1csc(SCC2CN=C(N3CCOCC3)S2)c1` (stereo not drawn) was -12.9%.
The value for `CCN(C)C1COC2(CCN(C(=O)c3ccc4[nH]ccc4c3)CC2)C1` (stereo not drawn) was -12.2%; that for `Cc1noc(C)c1CC(=O)NCc1ccnc(OCC(F)(F)F)c1` was -9.535%; that for `O=C(NCCc1cccs1)NC1CCN(c2ncccn2)CC1` was -89%.
As for `CCOCCCC(=O)N(C)C(c1cccc(F)c1)c1ccccn1` (stereo not drawn), the figure is -18%; as for `CCOc1ccc(CN2CCN(C(=O)c3cc(C4CC4)[nH]n3)CC2)cc1`, 48.1%.
For the compound `CNC(=O)[C@@H]1CCO[C@@H]2CCN(CCc3ccccc3)C[C@H]21`, the INHIBITION amounted to 8.52%.
The value for `CCOCC1CN(C(=O)c2cnoc2C)Cc2cn(CC3CC3)nc21` (stereo not drawn) was -50.8%; that for `CCN1CCc2c(sc3c2C(=O)NC(C=Cc2ccco2)N3)C1` (stereo not drawn) was 49.9%; that for `O=S(=O)(NCC1CCN(CCN2CCOCC2)C1)c1ccccc1F` (stereo not drawn) was 47.1%.
As for `COc1ccc(N2CCC(NS(=O)(=O)N(C)C(C)C)CC2)cc1`, the figure is 34.1%; as for `CN1CC2(CCN(C(=O)c3cccc(-n4cccn4)c3)CC2)OC1=O`, 12%.
As for `Cc1ccc(S(=O)(=O)N2C[C@H]3C[C@H](NC(=O)c4cnn(C)c4)[C@H]3C2)cc1`, the figure is 78.5%; as for `COc1ccc2c(c1)OC1(CCN(Cc3ccccc3C)CC1)CC2=O`, 5.56%.
On to `CCOc1ccc(C(F)(F)F)cc1NCc1nc(C)c(C)o1`, for which the INHIBITION is recorded as 65.6%.
The value for `CNS(=O)(=O)c1ccc(CNC(=O)N(CC(C)C)C(C)C)cc1` was 31.2%; that for `Clc1ccccc1C1(c2ccnc(-c3ncccn3)n2)CCNCC1` was 33.5%.
For `Cc1occc1C(=O)N1CCCn2cnc(CN3CCCC3=O)c2C1`, the INHIBITION is recorded as 34.2%.
The value for `COc1ccnc(N2CCN(C(=O)c3ccc(Cl)o3)CC2)n1` was -9.76%; that for `Cc1ccc(CN2CCc3ncnc(-c4ccncc4)c3CC2)o1` was -4.32%; that for `CCOc1cc(C(=O)N(C)C)ccc1NC(=O)c1ccsc1` was -23%.
As for `COc1ccc(N2CCN(Cc3nc(CSC)no3)CC2=O)cc1`, the figure is -42.9%; as for `CN1C(=O)C(C)(C)COc2cc(NS(=O)(=O)c3ccccc3F)ccc21`, 22.3%.
As for `CCOC(=O)[C@]12CCCN(Cc3ccco3)C[C@H]1CN(CCN(C)C)C2`, the figure is -0.182%; as for `CN(Cc1cccnc1)C[C@@H]1OC[C@H]2CN(Cc3ccoc3)CC[C@H]21`, 2.79%; as for `Cn1c(CN2CCOC(CCc3ccncn3)C2)nc2ccccc21` (stereo not drawn), 38.8%.
`Cc1ccc(-n2nnnc2SCN2CCCCC2=O)cc1C`: the INHIBITION is 63.8%.
